TDP1 cell noCPT – qHTS for Inhibitors of human tyrosyl-DNA phosphodiesterase 1 (TDP1): qHTS in cells in absence of CPT | DT40 Tdp1-/- hTDP1 cells, no CPT, ATP luminescence, 48 h | actives 15% (n = 420,000) | Potency, µM (doses to about 46.2 µM), for inactives: at the highest dose activity change, negative = growth inhibition, hits mostly inhibitors; further: potency means the concentration at half of the fitted maximal effect; nearly all actives have a fitted effect of over 55% in size
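Readout: luminescence from CellTiter-Glo after 30 min in the dark at RT. Cells: DT40 Tdp1-/- with stable hTDP1, 400/well. Exposure: compounds alone, ≥48 hr, 37 °C.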
Giardia kill – Giardia lamblia killing; activity change, % at 7.66 µM, hits read low; Giardia lamblia trophozoite viability; actives 0.15% (n = 340,000); in the data active means activity change below about -80%; inconclusive means between about -30% and that limit;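 further: parasites exposed to compound for two days anaerobically before the ATP read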
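Giardia trophozoites, 100 cells per well, were exposed to compounds for 48 hrs at 37 deg C under anaerobic conditions; viability was then read as ATP content by bioluminescence after 15-30 min at room temperature.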
TDP1 inh – inhibitors of human tyrosyl-DNA phosphodiesterase TDP1 | recombinant TDP1, AlphaScreen DNA substrate cleavage | Potency, µM (top dose mostly 130 µM), for inactives: at the top dose activity change, negative = inhibition, usual class: inhibitors | Q9NUW8 | actives 0.28% (n = 350,000); further: potency means the concentration at half of the fitted maximal effect; nearly all actives have a fitted effect of over 40% in size
Target sequence (Q9NUW8 whole entry, looked up): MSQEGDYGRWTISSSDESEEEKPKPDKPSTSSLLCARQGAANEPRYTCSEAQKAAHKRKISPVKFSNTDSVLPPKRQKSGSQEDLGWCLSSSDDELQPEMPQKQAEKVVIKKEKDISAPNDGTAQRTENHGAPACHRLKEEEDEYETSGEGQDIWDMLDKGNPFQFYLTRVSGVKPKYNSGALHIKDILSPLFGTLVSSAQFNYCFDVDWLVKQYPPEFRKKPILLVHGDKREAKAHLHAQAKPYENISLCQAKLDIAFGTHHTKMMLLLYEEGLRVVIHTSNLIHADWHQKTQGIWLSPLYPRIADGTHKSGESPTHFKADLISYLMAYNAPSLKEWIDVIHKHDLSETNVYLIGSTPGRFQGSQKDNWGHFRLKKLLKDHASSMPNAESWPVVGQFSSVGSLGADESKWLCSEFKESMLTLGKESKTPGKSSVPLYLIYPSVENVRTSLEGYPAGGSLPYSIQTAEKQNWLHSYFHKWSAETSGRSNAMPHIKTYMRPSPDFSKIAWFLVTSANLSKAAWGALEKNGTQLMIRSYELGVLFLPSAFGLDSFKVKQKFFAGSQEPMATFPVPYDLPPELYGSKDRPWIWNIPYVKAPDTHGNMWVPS
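Enzyme-compound mixtures sat 15 min at room temperature, followed by a 5 min reaction with 15 nM final substrate and 10 min with AlphaScreen beads. Recombinant human Tdp1 was used at 1 nM final.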
DT40 TDP1 CPT – DT40-hTDP1 cell growth loss with CPT | chicken DT40 Tdp1-/-;hTDP1 cells + 20 nM CPT, ATP luminescence, 48 h | Potency, µM (titrated, usually from 46.2 µM), inactives show top-dose activity change, negative = growth inhibition, actives largely listed as inhibitors | actives 12% (n = 420,000) | AID 686979; further: potency means the concentration at half of the fitted maximal effect; nearly all actives have a fitted effect of over 55% in size
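Chicken DT40 Tdp1-/- cells complemented with human TDP1, 400 cells/well, exposed to compounds plus 20 nM camptothecin for at least 48 h at 37 C; viability read as ATP content by CellTiter-Glo luminescence.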
ELG1 repair inh – inhibitors of ELG1-dependent DNA repair in HEK293T cells. Potency, µM (doses to about 46.1 µM), for the others: top-dose activity change, negative = inhibition, usual class: inhibitors. actives 2.3% (n = 330,000). HEK293T ELG1-luciferase reporter, luminescence, 16 h; DNA damage induced by 5-fluorouridine. AID 504467; further: potency means the concentration at half of the fitted maximal effect; nearly all actives have a fitted effect of over 55% in size
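Luminescence from the luciferase reporter, measured 30 min after ONE-Glo reagent at room temperature, was the read-out. Beforehand, 2,000 cells per well were exposed for 16 hr at 37 °C to 5-fluorouridine together with compound or vehicle.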
IL-1B inflam inh – blocks inflammasome-driven IL-1 beta release; THP-1 LPS/ATP IL-1B secretion, AlphaLISA, 16 h; stronger effect = lower value; activity change, % at 57.5 µM; actives 4.7% (n = 360,000); in the data active means activity change below about -50%; inconclusive means mostly about -30% to -49%
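THP-1 cells pretreated 1 hr with compounds (up to 57.5 uM final), then stimulated with LPS (250 ng/mL final) plus ATP (1.25 mM final); secreted IL-1B measured by AlphaLISA after 16 hr, decreased signal indicating inhibition.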
* hit, by the source's call; [ ] = dose if it differs, or a comment. Sampled rows, rich in hits. Any-hit rate of the full collection: about 19%. Unless noted, the call rests on the fitted dose curve; in most records, active means well fitted curve in the direction sought with a large enough effect; inconclusive means small, poorly fitted or top-dose-only effect, or another doubt; inactive means no such curve, though single readings can be large; an effect the other way counts as inactive or inconclusive. On the % scale 0 is the no-effect control and ±100 the full control effect.

`CC(C)(C)c1ccc(Cn2c(Cc3ccccc3)nc3ccccc32)cc1` gave TDP1 cell noCPT 6.5µM* and DT40 TDP1 CPT 7.3µM*.
`O=C(Nc1cccnc1)C1CCCN(S(=O)(=O)c2ccccc2)C1` (stereo not drawn) gave TDP1 cell noCPT -19%, Giardia kill -1, TDP1 inh 4%, DT40 TDP1 CPT -22%, ELG1 repair inh inconclusive and IL-1B inflam inh 14.
For CCOC(=O)C#CC(CCc1ccccc1)OS(N)(=O)=O (stereo not drawn) the results were TDP1 cell noCPT inconclusive, Giardia kill -3, DT40 TDP1 CPT inconclusive, ELG1 repair inh -6% and IL-1B inflam inh -70*.
CCOc1ccccc1NC(=O)c1ccc(F)c(S(=O)(=O)N2CCN(c3ccc(F)cc3)CC2)c1 was read as TDP1 cell noCPT inconclusive, TDP1 inh 8% and DT40 TDP1 CPT inconclusive.
Screening CC1CCN(c2csc3ccc(F)cc3c2=O)CC1 returned TDP1 cell noCPT inconclusive, TDP1 inh 9% and DT40 TDP1 CPT -8%.
`COc1ccc(C(=O)N2CCCC(c3nc(-c4cc(OC)c(OC)c(OC)c4)no3)C2)cc1` (stereo not drawn) gave TDP1 cell noCPT inconclusive, Giardia kill -2, TDP1 inh 3%, DT40 TDP1 CPT 21µM*, ELG1 repair inh 7.3µM* and IL-1B inflam inh 0.
`OCCN1CCN(CC(O)COc2ccc(C34CC5CC(CC(C5)C3)C4)cc2)CC1` (stereo not drawn) gave TDP1 cell noCPT 5.2µM*, Giardia kill 2, TDP1 inh 7%, DT40 TDP1 CPT 5.2µM*, ELG1 repair inh 6% and IL-1B inflam inh -97*.
Screening CC[C@H]1c2[nH]c3ccccc3c2C[C@@H]2C(=O)N(c3ccc(F)cc3)C(=O)N21 returned TDP1 cell noCPT inconclusive, Giardia kill 8, DT40 TDP1 CPT 16µM*, ELG1 repair inh 8.2µM* and IL-1B inflam inh 10.
`COC(=O)Cn1c(CN2CCN(c3ccccc3F)CC2)nc2c1c(=O)n(C)c(=O)n2C` gave TDP1 cell noCPT 8.2µM*, Giardia kill 11, DT40 TDP1 CPT 5.8µM* and IL-1B inflam inh 36.
Screening CNC(=O)c1cccn1-c1ccsc1C(=O)OC returned TDP1 cell noCPT 18µM*, Giardia kill -8, TDP1 inh 9%, DT40 TDP1 CPT inconclusive, ELG1 repair inh 4% and IL-1B inflam inh -1.
`CCOC(=O)C1(CCCc2ccccc2)CCN(Cc2ccn[nH]2)CC1` gave TDP1 cell noCPT inconclusive, Giardia kill -1, DT40 TDP1 CPT inconclusive, ELG1 repair inh -18% and IL-1B inflam inh -15.
For CC(C)CCNc1ncnc2c1cnn2-c1cccc(Cl)c1 the results were TDP1 cell noCPT inconclusive, TDP1 inh -3% and DT40 TDP1 CPT inconclusive.
For O=c1cc(-c2ccc(O)cc2)oc2cccc(O)c12 the results were TDP1 cell noCPT 30µM*, TDP1 inh -5%[56.1 µM] and DT40 TDP1 CPT 30µM*.
Cc1noc(-c2ccc(Cl)cc2)c1C(=O)O/N=C(\N)c1ccc(C(C)(C)C)cc1 was read as TDP1 cell noCPT inconclusive, Giardia kill -24, DT40 TDP1 CPT inconclusive, ELG1 repair inh inconclusive and IL-1B inflam inh -66*.
`CCOC(=O)N1CCN(Cc2nnc(-c3cccc(Br)c3)o2)CC1` gave TDP1 cell noCPT 2%, Giardia kill -6, DT40 TDP1 CPT -18%, ELG1 repair inh inconclusive and IL-1B inflam inh 23.
`COc1cccc(C(=O)Cn2c(=N)n(C)c3ccccc32)c1` gave TDP1 cell noCPT 21µM*, Giardia kill -19, TDP1 inh -8%, DT40 TDP1 CPT 13µM*, ELG1 repair inh inconclusive and IL-1B inflam inh -10.
Screening Cc1ccc(C)c(S(=O)(=O)N2CCCCC2CCNC(=O)C(=O)NCc2ccccn2)c1 (stereo not drawn) returned TDP1 cell noCPT inconclusive, Giardia kill 11, TDP1 inh 0%, DT40 TDP1 CPT inconclusive, ELG1 repair inh 0% and IL-1B inflam inh -1.
`Cc1cc(C)cc(N(CC(=O)NCc2ccccc2Cl)S(=O)(=O)c2c(C)noc2C)c1` gave TDP1 cell noCPT 23µM*, TDP1 inh 0% and DT40 TDP1 CPT inconclusive.
For O=C(CN1C(=O)C(=O)c2ccccc21)c1ccc(Cl)cc1 the results were TDP1 cell noCPT 3.3µM*, Giardia kill 23, TDP1 inh 5%, DT40 TDP1 CPT 5.8µM*, ELG1 repair inh -9% and IL-1B inflam inh 6.
COc1ccc(C(=O)COc2ccc(C)cc2NC(C)=O)cc1 was read as TDP1 cell noCPT 21µM*, Giardia kill -15, TDP1 inh -1%, DT40 TDP1 CPT inconclusive, ELG1 repair inh inconclusive and IL-1B inflam inh -4.
Cc1cc(OCC(=O)OCC(=O)N(C)Cc2ccccc2C)ccc1Cl was read as TDP1 cell noCPT 13%, Giardia kill 7, TDP1 inh -4%, DT40 TDP1 CPT -9%, ELG1 repair inh 8% and IL-1B inflam inh 18.
`N=c1n(CCN2CCCCC2)c2ccccc2n1CC(=O)c1cccs1` gave TDP1 cell noCPT 21µM*, Giardia kill 15, TDP1 inh -9%, DT40 TDP1 CPT 18µM*, ELG1 repair inh -12% and IL-1B inflam inh -76*.
For COC(=O)c1cccc(N/C=C(\[N+](=O)[O-])S(=O)(=O)c2ccccc2)c1 the results were TDP1 cell noCPT -25%, Giardia kill 7, DT40 TDP1 CPT 4%, ELG1 repair inh 21% and IL-1B inflam inh 6.
Cc1cn([C@H]2C[C@@H](N=[N+]=[N-])[C@@H](CO)O2)c(=O)[nH]c1=O was read as TDP1 inh 4%.
Cc1ccc(NC(=O)Cn2c(=O)n(CCC(=O)NCCc3ccccc3)c(=O)c3ccccc32)cc1 was read as TDP1 cell noCPT -10%, TDP1 inh 5% and DT40 TDP1 CPT -11%.
`Cc1cc(S(=O)(=O)Nc2cc3c(cc2NCc2ccccc2)n(C)c(=O)n3C)ccc1F` gave TDP1 cell noCPT 12µM*, TDP1 inh 0%[12.3 µM] and DT40 TDP1 CPT 7.3µM*.
